Compounds without any hit were thinned out: in the full panel of roughly 83,000, 20% have a hit.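 Cells were grown in 96-well plates and exposed to the test compound at a single concentration for 48 hours; results are reported as percent growth, with values below 10 considered active.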 A number with no mark means an inactive call. The source made the active and inactive calls.
What was measured:
Assay in all cases: NCI-60 one-dose screen, 48 h (100 = growth as untreated, 0 = no growth, -100 = all killed)
Details in all cases: 10 µM unless noted
[1] = tested on: NCI-H226 lung
[2] = tested on: NCI-H322M lung
[3] = tested on: HOP-62 NSCLC
[4] = tested on: NCI-H460 lung
[5] = tested on: HOP-92 NSCLC
[6] = tested on: NCI-H522 lung
[7] = tested on: A549/ATCC NSCLC
[8] = tested on: 786-0 renal
[9] = tested on: COLO 205 colon
[10] = tested on: DU-145 prostate

Row | SMILES | growth [1] | growth [2] | growth [3] | growth [4] | growth [5] | growth [6] | growth [7] | growth [8] | growth [9] | growth [10]
1 | Cc1ccc(-c2nc(C(Cl)Cl)nc3cc(-c4ccccc4)nn23)cc1 | 76.4% | -36.8% (active) | -16.7% (active) | -73.5% (active) | -3.62% (active) | 1.72% (active) | -56.3% (active) | 62.4% | -69.4% (active) | -26.3% (active)
2 | COc1ccc(/C=N/Nc2ccnc3cc(Cl)ccc23)cc1Cl | 69% | -64.1% (active) | -42.9% (active) | -79% (active) | -57.6% (active) | -73.7% (active) | -41.6% (active) | -94.9% (active) | -82.7% (active) | -57% (active)
3 | COc1ccc(/C=C/C(=O)c2ccc(NC(=O)CSc3nnc(-c4ccc5nc(-c6ccc(Cl)cc6)[nH]c5c4)o3)cc2)cc1 | 87.6% | 103% | 103% | 102% | 102% | 79.1% | 105% | 99.6% | 118% | 108%
4 | O=C(N/N=C/c1cccs1)c1[nH]c2ccc(Br)cc2c1-c1ccccc1 | 50.9% | 44.7% | 44.2% | 6.54% (active) | 39.9% | -43.9% (active) | 23.1% | 12% | -67.6% (active) | 20.7%
5 | Cc1cccc(/C=C/c2nn3c(-c4ccco4)nnc3s2)c1 | 96.5% | 94.4% | 100% | 102% | 119% | 95.2% | 95.3% | 97.6% | 107% | 105%
6 | C#C[C@]1(O)CC[C@H]2[C@@H]3CC=C4c5sc(-c6ccc(F)cn6)nc5CC[C@]4(C)[C@H]3CC[C@@]21C | 55.8% | 65.4% | 24.6% | 10.4% | 49.2% | 56.9% | 37.2% | -62.5% (active) | 92.2% | 47.3%
7 | CC(C)(C)Nc1nc2c(OCCc3ccccc3)cccn2c1-c1ccccc1Cl | -0.3% (active) | 8.57% (active) | -22.1% (active) | 0.335% (active) | -74.8% (active) | -13.4% (active) | 11.6% | 6.01% (active) | -76.6% (active) | 21.1%
8 | COc1cc(/C=C/C(=O)c2ccccc2)ccc1Oc1nc(NCCO)nc(N2CCOCC2)n1 | 107% | 99.3% | 90.1% | 110% | 90.9% | 99.3% | 98.8% | 105% | 116% | 104%
9 | Cc1cc2nc3c4cc(Cl)ccc4n(CC(=S)NCCN(C)C)c3nc2cc1C | -60.4% (active) | 40.1% | 50.1% | -90.2% (active) | -6.84% (active) | -49.4% (active) | -69.9% (active) | -95.6% (active) | -39% (active) | -51.6% (active)
10 | CC1=C(C)C(=O)C(Nc2ccccc2)=C(Cl)C1=O | 96.9% | 99.3% | 92.6% | 95.7% | 46% | 83.5% | 99.8% | 99.2% | 107% | 101%
11 | N#Cc1c(-c2ccc(Cl)cc2)nc(SCc2ccc(F)cc2)nc1N1CCNCC1 | 101% | 76.7% | 80.8% | -70.2% (active) | 6.64% (active) | 94.1% | 60.2% | 62.5% | -27.2% (active) | 61%
12 | COc1cc(N=Cc2sc(Nc3nccs3)nc2O)cc(OC)c1OC | 79.5% | 74% | 80.1% | 69.9% | 72.8% | 93.6% | 95.6% | 96.6% | 99.6% | 93.3%
13 | COc1ccc2[nH]cc(-c3cc(N)n4nc(-c5c[nH]c6ccc(OC)cc56)cc4n3)c2c1 | 36.8% | 25.4% | 76.2% | -84.6% (active) | 79.1% | 53.9% | -5.78% (active) | -86.4% (active) | -54.3% (active) | -10.5% (active)
14 | C=C1CC[C@H]2[C@@](C)(CCC3OC(c4ccc(OCc5cn(C6CC(OC(C)=O)C(OC(C)=O)C(COC(C)=O)O6)nn5)cc4)OC[C@]32C)[C@@H]1/C=C/C1=CCOC1=O (stereo not given in full) | 74.5% | 100% | 85.5% | 85.8% | 65.6% | 82.2% | 82.8% | 95.1% | 82.3% | 90%
15 | COc1cc(/C=C/C(=O)c2cc(OC)c(OC)c(OC)c2)ccc1OCc1ccc(F)cc1 | 49.5% | 49.7% | 36.2% | 54% | 44.7% | 56.4% | 51.2% | 62.8% | 70% | 58.3%
16 | CC(=O)c1ccc(Nc2nc(SC(C)C)nc(-c3ccccc3)c2C#N)cc1 | 123% | 98.7% | 92.7% | 101% | 70.2% | 86.8% | 93.5% | 84.7% | 114% | 91.2%
17 | OC1CCN(CCCOc2c3ccccc3nc3c2oc2ccccc23)CC1 | -31.2% (active) | -17% (active) | 5.52% (active) | 0.894% (active) | -11.8% (active) | -48.6% (active) | -12.2% (active) | 7.21% (active) | -63.8% (active) | 1.33% (active)
18 | O=C(CCCN1C(=O)/C(=C/c2ccccc2F)SC1=S)N1CCOCC1 | 110% | 85.5% | 119% | 97.8% | 86.4% | 48.8% | 93.1% | 89.8% | 126% | 74.5%
19 | Cc1cccc2sc(/N=C(\N)C(Cl)(Cl)Cl)nc12 | 100% | 103% | 81.5% | 100% | 101% | 95.7% | 92.2% | 93.9% | 110% | 92.2%
20 | CN1CCN(Cc2ccc(NC(=O)c3cncc(C#Cc4cnc5ccc(N6CCSCC6)nn45)c3)cc2C(F)(F)F)CC1 | -24.7% (active) | -23.9% (active) | -31.1% (active) | -46.6% (active) | -48.6% (active) | -75.4% (active) | -24.5% (active) | -77.7% (active) | -87.9% (active) | -83.2% (active)
21 | N#Cc1nc(-c2ccccc2)oc1N1CC[C@@H](CO)C1 | 94% | 93.8% | 102% | 99.7% | 98.5% | 95.1% | 101% | 103% | 106% | 100%
22 | N[C@@H](Cc1cn(-c2ccnc3ccccc23)nn1)C(=O)O | 109% | 102% | 95.1% | 112% | 101% | 101% | 101% | 104% | 112% | 110%
23 | CCCC(=O)NC(c1cccnc1)c1cc(C)c2cccnc2c1O (stereo not given) | 52.6% | 32.4% | 34.4% | 19.3% | 49.1% | 22.2% | 48.4% | 38.9% | 12.7% | 47.2%
24 | NS(=O)(=O)c1cccc(Nc2nc(SCC(=O)c3ccc(Cl)cc3)nc3ccccc23)c1 | 42.5% | 81.5% | 36.2% | 48.4% | 24.5% | 59.4% | 79.5% | 74.4% | 105% | 78.3%
25 | NC(=O)c1cc(-c2ccc3ncnc(N4CCc5cc(F)c(Cl)cc54)c3c2)cnc1N | 9.39% (active) | -3.06% (active) | 27.9% | 20% | 15.8% | 19.1% | 16.9% | 12.8% | 54.8% | 14.3%
26 | CCC/C=C/C=C/C(=O)N[C@@H](Cc1cc(F)cc(F)c1)C(=O)N[C@@H]1C(=O)N2CCC[C@H]2C(=O)N2CCCC[C@H]2C(=O)N[C@@H](C)C(=O)N2C[C@H](C)C[C@H]2C(=O)O[C@H]1C | 19.9% | 36.5% | 31.6% | 11.9% | 23% | 17.9% | 31.8% | 37.8% | -54.1% (active) | 22.6%
27 | Fc1ccc(-c2cc3nc(C(Cl)Cl)nc(-c4ccccc4)n3n2)cc1 | 85.7% | -33.9% (active) | -36.9% (active) | -69.1% (active) | -27.7% (active) | 42.4% | -45.6% (active) | 5.34% (active) | -72.5% (active) | -33.8% (active)
